# Sampled rows, rich in hits. Any-hit rate of the full collection: about 2.4%.
# Pol eta inh-1: DNA polymerase eta (human) inhibition | Q9Y253 | recombinant Pol eta, fluorescent DNA replication assay | Potency, µM (doses to about 114 µM), inactives show at the highest dose activity change, negative = inhibition, usual class: inhibitors | 390,000 compounds, 1.2% hits; note: potency is the fitted concentration of half-maximal effect; % is set by controls: 0 for no effect and ±100 for the full control effect
#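 Pol eta at 10 nM preincubated with compounds 15 min at room temperature; reaction started with fluorescent substrate (50 nM final) and read kinetically at 0 and 10 min.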
# Tb PGK inh: T. brucei PGK inhibition | P07378 | PGK/GAPDH coupled, Kinase-Glo luminescence, 60 min | Potency, µM (titrated, usually from 57.5 µM), for inactives: at the top dose activity change, negative = inhibition, most hits filed as inhibitors | 380,000 compounds, 0.043% hits | AID 602233; note: potency is the fitted concentration of half-maximal effect; % is set by controls: 0 for no effect and ±100 for the full control effect; nearly all actives have a fitted effect of over 60% in size
# Target sequence (P07378 whole entry, looked up): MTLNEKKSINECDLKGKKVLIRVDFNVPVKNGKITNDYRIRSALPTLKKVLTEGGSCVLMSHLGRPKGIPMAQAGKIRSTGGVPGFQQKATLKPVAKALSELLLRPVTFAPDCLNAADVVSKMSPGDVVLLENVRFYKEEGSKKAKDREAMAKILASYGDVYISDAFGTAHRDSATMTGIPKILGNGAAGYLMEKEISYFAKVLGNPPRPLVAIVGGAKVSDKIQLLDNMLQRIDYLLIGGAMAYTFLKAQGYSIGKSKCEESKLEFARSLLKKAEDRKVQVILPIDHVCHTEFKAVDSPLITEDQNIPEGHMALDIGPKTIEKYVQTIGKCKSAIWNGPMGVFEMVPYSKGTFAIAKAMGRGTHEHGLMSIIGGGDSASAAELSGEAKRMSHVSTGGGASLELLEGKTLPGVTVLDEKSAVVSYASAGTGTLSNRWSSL
#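 Recombinant glycosomal PGK reaction used 1,3-bisphosphoglycerate generated in-well by GAPDH (100nM final) in 100mM TEA pH 7.6, 5mM MgCl2, 0.01% Tween-20. After 60 minutes at room temperature, ATP was read by Kinase-Glo Plus luminescence end-point.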
# FEN1 inh: human FEN1 inhibition; Potency, µM (doses to about 114 µM), for inactives: at the highest dose activity change, negative = inhibition, hits mostly inhibitors; 390,000 compounds, 0.35% hits; Recombinant FEN1 flap cleavage, fluorescence, 15 min; note: potency is the fitted concentration of half-maximal effect; % is set by controls: 0 for no effect and ±100 for the full control effect; nearly all actives have a fitted effect of over 65% in size
#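 FEN1 at 10 nM preincubated with compounds 15 min at room temperature, then flap DNA substrate added at 50 nM final. Signal read at 0 and 15 min; concentration-response fitted with four-parameter Hill equation.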
# Pol beta inh: DNA polymerase beta (human) inhibition; P06746; Pol beta primer extension/strand displacement, fluorescence kinetic; Potency, µM (highest dose often 114 µM), without a hit: at the top dose activity change, negative = inhibition, hits mostly inhibitors; 340,000 compounds, 1.3% hits; note: potency is the fitted concentration of half-maximal effect; % is set by controls: 0 for no effect and ±100 for the full control effect
#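 Pol beta (10 nM) and compounds were preincubated 15 min at room temperature, then 50 nM substrate (final) started primer extension/strand displacement. Reads were taken at 0 and 10 min; concentration-response data were fitted to a four-parameter Hill equation.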
# Pol iota inh: DNA polymerase iota (human) inhibition; Q9UNA4; Potency, µM (series often up to 115 µM), for the others: at the highest dose activity, negative = inhibition, most hits filed as inhibitors; Pol iota fluorescent replication assay, 10 min; 390,000 compounds, 1% hits; note: potency is the fitted concentration of half-maximal effect
#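 Pol iota at 10 nM preincubated 15 min with compounds at room temperature; reaction started with fluorescent substrate, 50 nM final. Fluorescence read kinetically at 0 and 10 min; buffer-only wells as negative control.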
# Pol kappa inh-1: inhibitors of human DNA polymerase kappa; Potency, µM (titrated, usually from 107 µM), inactives show at the top dose activity, negative = inhibition, hits mostly inhibitors; 400,000 compounds, 0.53% hits; purified Pol kappa, fluorescent DNA synthesis assay, 10 min; AID 588579; note: potency is the fitted concentration of half-maximal effect; % is set by controls: 0 for no effect and ±100 for the full control effect
#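 Readout: fluorescence, taken kinetically at 0 and 10 min. Conditions: 10 nM Pol kappa, 15 min RT compound preincubation, 50 nM substrate final. Controls: enzyme-free buffer wells.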
# GALK confirm: galactokinase (human) inhibition, confirmation; shares compounds with Pol eta inh-1; purified GALK, Kinase-Glo ATP depletion luminescence; Potency, µM (titrated, usually from 115 µM), inactives show top-dose activity, negative = inhibition, hits mostly inhibitors; 150 compounds, 70% hits; AID 2015
# GALK redox cs: redox cycling activity in phenol red-HRP assay. shares compounds with Pol eta inh-1. 150 compounds, 40% hits. Potency, µM (titrated, usually from 115 µM), for inactives: top-dose activity change, negative = H2O2 signal, usual class: inhibitors. AID 2035. Phenol red-HRP H2O2 redox cycling, absorbance 600 nm
# HEK293 tox: reduces HEK-293 cell viability in GALK counter-screen; HEK-293 viability, ATP luminescence (CellTiter-Glo), 24/48 h; AID 2547; Potency, µM (series often up to 46.1 µM), for the others: at the highest dose activity change, negative = cytotoxicity, hits mostly inhibitors; shares compounds with Pol eta inh-1; 170 compounds, 10% hits; note: potency is the fitted concentration of half-maximal effect; % is set by controls: 0 for no effect and ±100 for the full control effect
# Pol kappa inh-2: Pol kappa (human) inhibition, cherry-pick confirmation; shares compounds with Pol eta inh-1; purified Pol-kappa, fluorescent strand-displacement substrate; Potency, µM, usual class: inhibitors; 920 compounds, 76% hits; note: potency is the fitted concentration of half-maximal effect
# Pol eta inh-2: confirmation of human DNA polymerase eta inhibitors. shares compounds with Pol eta inh-1. Pol eta primer extension, TAMRA/BHQ fluorescence, 10 min. Potency, µM, actives largely listed as inhibitors. AID 720502. 2,600 compounds, 64% hits; note: potency is the fitted concentration of half-maximal effect
# The depositor's hits bear a star; i = inactive; ? = inconclusive; . = no result given; [ ] = remark or other dose. Calls come from the whole dose curve; as a rule, active = well fitted curve in the direction sought with a large enough effect; inconclusive = small, poorly fitted or top-dose-only effect, or another doubt; inactive = no such curve, though single readings can be large; an effect the other way counts as inactive or inconclusive.
SMILES,Pol eta inh-1,Tb PGK inh,FEN1 inh,Pol beta inh,Pol iota inh,Pol kappa inh-1,Pol eta inh-2,others
CC1(OC(=O)CCc2ccccc2)C(=O)C=C2C=C3CCCN3C=C2C1=O (stereo unspecified),44.7µM*,-3.5%,-10.4%,44.7µM*,12.6µM*,?,?,
CC(=O)NCc1ccc(C(=O)COC(=O)COc2ccccc2)s1,22.4µM*,-9.7%,4.7%,.,44.7µM*,?,75.7*,
CN(C)CCCN=c1cc(-c2ccccc2)oc2ccc(Cl)cc12,-4.0%,5.1%,?,-5.9%,-6.7%,-15.5%,.,
CC[C@@H](C)CN1C(=O)N[C@@H](c2ccccc2)C(C(C)=O)=C1C,22.4µM*,-4.5%,-0.2%,.,14.1µM*,?,75.7*,
CCOC(=O)/C=C(\C)Sc1cc(O)c2ccccc2c1O,28.2µM*,.,?,35.5µM*,?,10.9%,.,GALK confirm=29.8µM*;GALK redox cs=18.8µM*;HEK293 tox=?
C[N+]1(CC(=O)c2ccccc2)CCc2ccccc2C1 (stereo unspecified),.,.,19.0%,.,-13.5%,-4.5%,.,
CCOc1ccccc1CNC(=O)CCn1c(=O)c2cccn2c2ccc(F)cc21,-3.2%,-2.3%,13.0%,-21.5%,-3.0%,-3.5%,.,
Nc1ccccc1C(=O)NCc1ccco1,-7.8%,-5.2%,0.6%,-0.2%,55.7%,-8.8%,.,
c1ccc(C(NCc2cccnc2)(c2ccccc2)c2ccccc2)cc1,.,.,?,.,.,-21.8%[60.1 µM],.,
O=C(CNC(=O)Cc1ccccc1)N=Nc1c(O)[nH]c2ccccc12,-9.9%,-5.1%,-1.6%,1.8%,62.4%,4.0%,.,
O=C(NCCS(=O)(=O)N1CCN(c2ccccc2F)CC1)C(c1ccccc1)c1ccccc1,-7.1%,i,16.0%,0.2%,8.3%,-10.9%[60.1 µM],.,
Cc1nnc(SCC(=O)NCc2ccco2)[nH]c1=O,31.6µM*,-18.8%,0.9%,0.3%,?,?,30.1*,
CC1(CC(=O)N/N=C/c2cc([N+](=O)[O-])c(O)cc2O)OCCO1,22.4µM*,-13.3%,-31.6%,4.47µM*,?,?,?,
Cc1ccc(C(=O)N/C(=C\c2ccc(C)o2)C(=O)O)cc1,31.6µM*,1.6%,10.7%,?,-21.7%,?,?,
COc1ccc2[nH]c(O)c(N=NC(=O)c3ccc(NS(=O)(=O)c4cccs4)cc3)c2c1,3.55µM*,-11.2%,?,.,39.8µM*,79.4µM*,37.9*,Pol kappa inh-2=16.8*
O=C(O)CCc1nnc(SCC(=O)Nc2ccc(Cl)c(C(F)(F)F)c2)[nH]c1=O,1.3%,4.0%,-7.5%,12.8%,0.4%,-9.8%,.,GALK confirm=?;GALK redox cs=2.1%;HEK293 tox=-8.3%
COCCNC(=O)C(c1ccc(C)o1)N(CC1CCCO1)C(=O)Cn1nnc2ccccc21 (stereo unspecified),-5.1%,3.4%,-1.9%,-1.7%,8.0%,-0.6%,.,

# Screening data as filed in PubChem.
